# Screening data as filed in PubChem.
# Compounds with a hit are over-represented: about 3.2% of the library has one in this group of screens.
# Marburg entry inh: qHTS for inhibitors of binding or entry into cells for Marburg Virus | Marburg virus pseudotyped entry inhibition, cell reporter | Potency, µM (titrated, usually from 37.8 µM), for inactives: top-dose activity change, negative = inhibition, hits mostly inhibitors | 1.8% of 300,000 active | AID 540276, 2011; calls by dose curve; tested in HEK293 cells
# VACV Venus inh: qHTS for Stage-Specific Inhibitors of Vaccinia Orthopoxvirus: Venus Reporter Primary qHTS. Vaccinia virus Venus reporter expression, fluorescence. Potency, µM (titrated, usually from 36.5 µM), inactives show at the highest dose activity change, negative = inhibition, hits mostly inhibitors. 0.46% of 330,000 active. AID 720580, 2013; calls by dose curve; tested in A549 cells; further: nearly all actives have a fitted effect of over 30% in size
# FMDV inh: High Throughput Screening for Foot and Mouth Disease Virus Antivirals; FMDV antiviral cell-based qHTS; Potency, µM (highest dose often 57.9 µM), inactives show top-dose activity change, negative = inhibition, hits mostly inhibitors; 1.2% of 410,000 active; calls by dose curve; tested in HEK293T cells; further: read-out not given here; nearly all actives have a fitted effect of over 45% in size
# Lassa entry inh: qHTS for Inhibitors of binding or entry into cells for Lassa Virus; Lassa virus pseudotype entry inhibition, cell reporter; Potency, µM (highest dose often 37.9 µM), inactives show at the highest dose activity change, negative = inhibition, hits mostly inhibitors; 1.2% of 300,000 active; AID 540256, 2011; calls by dose curve; tested in HEK293 cells; further: nearly all actives have a fitted effect of over 50% in size
# VACV mCherry inh: qHTS for Stage-Specific Inhibitors of Vaccinia Orthopoxvirus: mCherry Reporter Primary qHTS; Vaccinia virus mCherry reporter infection, fluorescence; Potency, µM (series often up to 36.5 µM), for the others: at the highest dose activity change, negative = inhibition, most hits filed as inhibitors; 0.63% of 310,000 active; AID 720579, 2013; calls by dose curve; tested in A549 cells; further: nearly all actives have a fitted effect of over 35% in size
# * marks the source's active call; other numbers are inactive results; i = inactive; ? = inconclusive; . = no result shown; [ ] = remark or other dose. On the % scale 0 is the no-effect control and ±100 the full control effect; potency means the concentration at half of the fitted maximal effect.
SMILES,Marburg entry inh,VACV Venus inh,FMDV inh,Lassa entry inh,VACV mCherry inh
Cc1oc(-c2ccc(Cl)cc2)nc1CN1CCCC(C(=O)NC2CC2)C1 (stereo not given),.,.,-9.1%,.,.
O=C(Nc1cc(C(=O)N2CCN(CCO)CC2)c2c(c1)ncn2C1CCCC1)c1ccccc1,.,0.0%,-11.8%,.,-3.0%
COC(=O)C1=C(C(=O)OC)[C@@H]2N(CC=C(C)C)c3ccccc3[C@@]23CCC(=O)N(CCc2ccccn2)C3=N1,12.0%[14.2 µM],.,.,.,.
COc1cccc(OC)c1C(=O)Nc1cc(C)nn1-c1nc2ccccc2[nH]1,?,0.6%,-24.9%,11.2µM*,-14.1%
CCCN1CNc2c(c(=O)[nH]c(=S)n2CCc2ccccc2Cl)C1,.,-12.6%,.,.,i
COc1ccc(Cl)cc1C(=O)C1CCCN(Cc2cnc(C)s2)C1 (stereo not given),3.2%[46.1 µM],-16.5%,-13.6%,11.2µM*,-11.2%
Cc1ccc(OCc2ccc(C(=O)NN)o2)c([N+](=O)[O-])c1,.,.,11.9%,.,.
CCCCn1c(SCc2nc3ccccc3s2)nc2cc(S(N)(=O)=O)ccc21,1.83µM*,?,-22.0%,?,-22.7%
O=C(CSc1nnc(-c2c[nH]c3ccccc23)o1)N(Cc1ccccc1)c1ccc(F)cc1,18.3µM*,?,.,?,?
CCOC(=O)c1c(N)n(CCCOC(=O)c2ccco2)c2nc3ccccc3nc12,?,10µM*,?,?,?
Cc1ccc(N(Cc2cc(=O)[nH]c3ccccc23)C(=O)CCl)c(C)c1,?,?,35.5µM*,?,?
CCOC(=O)c1c(C)oc2c1c(C=NCc1ccccn1)c(O)c1ccccc12,?,-10.2%,-22.2%,14.1µM*,-4.0%
Cc1cc(N2CCCCC2)nc2ccc(NC(=O)c3ccc(Br)o3)cc12,?,-27.7%,39.8µM*,?,?
COc1ccc(C(=O)O/N=C(\N)Cc2cccs2)cc1OC,?,-24.4%,4.0%,1.78µM*,-19.2%
CC1=CC2C(C(O)CC3(C)C2CC(C)C32OCOC23COCO3)C2(C)C/C(=C\O)C(=O)C=C12 (stereo not given),7.94µM*,12.6µM*,39.8µM*,?,?
CCCCc1c(Cc2cccc(F)c2)ncn1CCc1ccccc1OC,.,-15.6%,31.6µM*,.,-14.4%
CC(C)Cc1ccc(C(C)C(N)=NCCc2ccccc2)cc1 (stereo not given),2.24µM*,-22.4%,-29.7%,?,?
CCCc1cc(-c2[nH]ncc2-c2ccc3c(c2)OCCCO3)c(O)cc1O,14.6µM*,.,14.1µM*,?,.
COc1ccccc1-c1cc(C(F)(F)F)nc(S(C)(=O)=O)n1,?,.,31.6µM*,?,.
Nc1ccc(/C=C/c2nc3ccccc3s2)cc1,.,27.7%,.,.,-9.7%
COC1=CC2C(=O)C(C1=O)C1c3ccccc3CC21 (stereo not given),-3.0%[14.2 µM],.,.,.,.
CC(C)(C)c1ccc(C(=O)C[n+]2ccccc2Cl)cc1,.,-11.6%,.,.,-16.1%
CCN1CCCC1CNC(=O)c1cnn(-c2ncc3c(n2)-c2ccc(OC)cc2CC3)c1C1CC1 (stereo not given),.,-3.4%,-7.7%,.,i
CCOC(=O)N1CCN(C(=O)c2cc(COc3ccc4ncccc4c3)on2)CC1,?,-21.6%,?,-12.7%[46.1 µM],-21.5%
CC[C@H](C)Cc1cn([C@@H](CCCCNC(=O)OC(C)(C)C)C(=O)NCCCCCCCCCCC(=O)N2CCN(C(=O)OC(C)(C)C)CC2)nn1,.,?,14.1µM*,.,-14.2%
SMILES,Marburg entry inh,VACV Venus inh,FMDV inh,Lassa entry inh,VACV mCherry inh
CCOc1ccc(C(=O)Nc2ccc(N3CCN(C)CC3)cc2)cc1Br,11.2µM*,?,-7.0%,6.0%,.
O=C(C1=C(O)C(=O)N(CCCN2CCOCC2)[C@H]1c1ccccn1)c1cc2ccccc2o1,3.2%,.,.,.,.
COc1ccc(-n2nc3c(N4CCCC(C(=O)NCCc5ccccc5C)C4)nnc(C)c3c2C)cc1 (stereo not given),.,-8.1%,-7.1%,-17.0%[46.1 µM],-27.0%
Cc1cc(C)n2nc(SC(C)C(=O)N3CC(C)OC(C)C3)nc2n1 (stereo not given),-1.9%,-9.9%,-10.2%,7.2%,-13.3%
COc1cc(CNc2ncnc3c2ncn3[C@H]2CN(Cc3ccc(-c4ccccc4)cc3)C[C@@H](CO)O2)cc(OC)c1OC,.,?,?,.,12.6µM*
CCOc1ccc(S(=O)(=O)N(C)c2ccc(OCC(=O)NCc3ccc(C(=O)OC)cc3)cc2)cc1,2.2%[46.1 µM],4.4%,0.0%,3.16µM*,-22.6%
CC(C)CC1OC(C(C)C)Cc2[nH]c(=S)[nH]c(=O)c21 (stereo not given),.,0.0126µM*,0.0%,.,.
CCOC(=O)c1sc(NC(=O)Nc2ccccc2F)nc1C,2.24µM*,-17.7%,?,?,-21.1%
CCn1nc(C)cc1C(=O)NCC1CCC2(CCN(Cc3ccccc3F)CC2)O1 (stereo not given),.,-13.6%,0.0%,.,-13.8%
CCCNC1=C(C)C(=O)C2=C(C1=O)C(COC(N)=O)[C@]1(OC)C3NC3CN21 (stereo not given in full),6.31µM*,?,-3.4%,?,?
CCc1ccccc1-n1c(N)c(C(=O)OC)c2nc3ccccc3nc21,?,1.6%,-12.3%,-15.8%[46.1 µM],4.1%
CCOC(=O)[C@]12CCCC=C1N(Cc1ccccc1)C(=O)[C@H](CC(=O)NCC1CCCCC1)C2,.,-12.0%,-3.8%,.,-25.6%
O=C(NC(O)C(=O)c1ccccc1)c1ccccn1 (stereo not given),-7.6%[46.1 µM],1.9%,46.1%,-0.5%[46.1 µM],-14.0%
Cc1ccc(S(=O)(=O)N2CCCCC2)cc1C(=O)NCCC1=CCCCC1,?,-8.4%,-12.1%,?,i
O=C(N/N=C/c1ccccc1F)c1csc2c1CCCC2,9.6%,-19.8%,1.2%,11.2µM*,i
CCCCCCNCc1c(F)cccc1Cl,-2.8%,-2.1%,3.7%,4.8%,-15.3%
CC(NC(=O)C(=O)Nc1c2c(nn1-c1ccccc1)CSC2)c1ccccc1 (stereo not given),.,-22.2%,0.0%,0.4%[46.1 µM],-19.6%
C=CCc1cccc(/C=N/NC(=O)CCCNc2ccc(C)cc2)c1O,?,?,-3.4%,?,12.6µM*
CC(C)CN(C)c1nc(N)c(C(=O)N=C(N)N)nc1Cl,7.08µM*,.,.,.,.
CCCN(CCC)CCNC(=O)C1CCN(Cc2nc(-c3ccc(Cl)cc3)oc2C)CC1,10.3µM*,.,-4.8%,?,.
COc1ccc([C@H]2N[C@]3(CCCN(Cc4ccc(Cl)cc4)C3=O)[C@H]3C(=O)N(Cc4ccccc4)C(=O)[C@@H]23)cc1,.,-27.2%,?,.,-13.8%
O=C(NCc1ccc(F)cc1)c1cccc(N2CCCS2(=O)=O)c1,.,-5.8%,-23.5%,-5.9%[46.1 µM],-12.5%
NC(=S)N/N=C/c1ccccc1OCc1cccc(Cl)c1,?,2µM*,?,-26.6%,1.78µM*
